# Assay results as given in the supplement of paper PMC8728848.
# The full list was thinned out, with the strongest signals kept by preference.
# B1: GS7807Q-bfa-507-19-507 (Bacteroides fragilis) (protein)
# chain: ASCNKFDDLNTNPDAATKVTAPMLATKLILNITQQGSAKNFVYHSMLSKQIAWSENASDEQYNLFGRTDFDGYTILTNCQKMVDAANEGDKDSYAALAKFMKAYKLFYKSLEVGDIPYSDALKGEEGVQKPKYDTQKEVMRQVLEDLEEAYTLFSSGSDFDGDPIFGGDTENWKKTVVAFELKVLTHLCKKDTDADLKVKERFARLVSSGSLMTSNADNFQLVYSNKAGQLYPFYYTQNKHSDYLMMSSVIIDNLKKFNDYRMFYYASPAKAQTDKGIKDSEWDAYLSIDPSDSYSNISVLYGKGEFCLANLRYTRVPEGEPLMRLSYAEQNFILAEGAVRGWISEDASTYYKKGIEASMNFIADNTPDKEEYTHGRTITQEYIQEYLAQPVIQLSGDKEKDLEMILLQRYLASFLQHPYDAYYDYRRTGYPVLPINPSTNLNTEKNKIPTRWMYPEAEFSYNPDNANEAVQRQYNGSDDVNKLMWILQ
# Legend:
# Experiment in all cases: glycan array binding signal (z-score within array); higher = stronger binding
# Settings in all cases: glycan notation: IUPAC condensed, linker removed
# [1] = biological target: Fuc(a1-2)Gal(b1-3)GalNAc
# Method in brief: (§1)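 From the Consortium for Functional Glycomics database, 3228 arrays were curated, keeping only those whose protein sequence was available. Binding is given as a within-array Z-score averaged across arrays sharing a protein sequence and across linkers. Negative Z-scores can be read as non-binding.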
# [2] = biological target: Fuc(a1-2)Gal(b1-3)GalNAc(a1-3)[Fuc(a1-2)]Gal(b1-4)Glc
# Method in brief: as §1
# [3] = biological target: Fuc(a1-2)Gal(b1-4)GlcNAc(b1-2)Man(a1-3)[Fuc(a1-2)Gal(b1-4)GlcNAc(b1-2)Man(a1-6)]Man(b1-4)GlcNAc(b1-4)GlcNAc
# Method in brief: as §1
# [4] = biological target: Fuc(a1-2)Gal(b1-4)GlcNAc(b1-3)[Fuc(a1-3)[Gal(b1-4)]GlcNAc(b1-6)]Gal(b1-4)Glc
# Method in brief: as §1
# [5] = biological target: Fuc(a1-2)Gal(b1-4)GlcNAc(b1-6)GalNAc
# Method in brief: as §1
# [6] = biological target: Fuc(a1-2)Gal(b1-4)[Fuc(a1-3)]GlcNAc(b1-3)GalNAc
# Method in brief: as §1
# [7] = biological target: Fuc(a1-2)Gal3S(b1-4)GlcNAc
# Method in brief: as §1
# [8] = biological target: Fuc(a1-2)[Gal(a1-3)]Gal(b1-4)GlcNAc(b1-2)Man
# Method in brief: as §1
# [9] = biological target: Fuc(a1-2)[Gal(a1-3)]Gal(b1-4)[Fuc(a1-3)]Glc
# Method in brief: as §1
# [10] = biological target: Fuc(a1-2)[GalNAc(a1-3)]Gal(b1-3)GlcNAc(b1-6)GalNAc
# Method in brief: as §1
# [11] = biological target: Fuc(a1-2)[GalNAc(a1-3)]Gal(b1-4)GlcNAc(b1-2)Man(a1-3)[Fuc(a1-2)[GalNAc(a1-3)]Gal(b1-4)GlcNAc(b1-2)Man(a1-6)]Man(b1-4)GlcNAc(b1-4)[Fuc(a1-6)]GlcNAc
# Method in brief: as §1
# [12] = biological target: Fuc(a1-3)[Gal(b1-4)]GlcNAc(b1-2)Man(a1-3)[Fuc(a1-3)[Gal(b1-4)]GlcNAc(b1-2)Man(a1-6)]Man(b1-4)GlcNAc(b1-4)[Fuc(a1-6)]GlcNAc
# Method in brief: as §1
# [13] = biological target: Fuc(a1-3)[Gal(b1-4)]GlcNAc6S
# Method in brief: as §1
# [14] = biological target: Gal(a1-3)Gal(b1-4)GlcNAc(b1-2)Man(a1-3)[Gal(a1-3)Gal(b1-4)GlcNAc(b1-2)Man(a1-6)]Man(b1-4)GlcNAc(b1-4)GlcNAc
# Method in brief: as §1
# [15] = biological target: Gal(a1-3)Gal(b1-4)[Fuc(a1-3)]GlcNAc
# Method in brief: as §1
# [16] = biological target: Gal(a1-3)GalNAc
# Method in brief: as §1
# [17] = biological target: Gal(a1-3)[Gal(a1-4)]Gal(b1-4)GlcNAc
# Method in brief: as §1
# [18] = biological target: Gal(a1-4)Gal(b1-4)GlcNAc(b1-3)Gal(b1-4)Glc
# Method in brief: as §1
# [19] = biological target: Gal(b1-3)GalNAc(b1-3)Gal
# Method in brief: as §1
# [20] = biological target: Gal(b1-3)GlcNAc(b1-2)Man
# Method in brief: as §1
# [21] = biological target: Gal(b1-3)GlcNAc(b1-2)[Gal(b1-3)GlcNAc(b1-6)]Man(a1-6)[Gal(b1-3)GlcNAc(b1-2)Man(a1-3)]Man(b1-4)GlcNAc(b1-4)GlcNAc
# Method in brief: as §1
# [22] = biological target: Gal(b1-3)GlcNAc(b1-3)Gal(b1-4)GlcNAc(b1-3)Gal(b1-4)GlcNAc(b1-2)[Gal(b1-3)GlcNAc(b1-3)Gal(b1-4)GlcNAc(b1-3)Gal(b1-4)GlcNAc(b1-6)]Man(a1-6)[Gal(b1-3)GlcNAc(b1-3)Gal(b1-4)GlcNAc(b1-3)Gal(b1-4)GlcNAc(b1-2)Man(a1-3)]Man(b1-4)GlcNAc(b1-4)[Fuc(a1-6)]GlcNAc
# Method in brief: as §1
# [23] = biological target: Gal(b1-3)GlcNAc(b1-3)Gal(b1-4)GlcNAc(b1-6)[Gal(b1-3)GlcNAc(b1-3)]Gal(b1-4)Glc
# Method in brief: as §1
# [24] = biological target: Gal(b1-3)[Fuc(a1-4)]GlcNAc(b1-2)Man(a1-3)[Gal(b1-3)[Fuc(a1-4)]GlcNAc(b1-2)Man(a1-6)]Man(b1-4)GlcNAc(b1-4)[Fuc(a1-6)]GlcNAc
# Method in brief: as §1
# [25] = biological target: Gal(b1-4)GalNAc(b1-3)[Fuc(a1-2)]Gal(b1-4)GlcNAc
# Method in brief: as §1
# [26] = biological target: Gal(b1-4)GlcNAc(b1-2)Man
# Method in brief: as §1
# [27] = biological target: Gal(b1-4)GlcNAc(b1-2)Man(a1-6)Man(b1-4)GlcNAc(b1-4)GlcNAc
# Method in brief: as §1
# [28] = biological target: Gal(b1-4)GlcNAc(b1-2)[Gal(b1-4)GlcNAc(b1-6)]Man(a1-6)[GlcNAc(b1-4)][Gal(b1-4)GlcNAc(b1-2)[Gal(b1-4)GlcNAc(b1-4)]Man(a1-3)]Man(b1-4)GlcNAc(b1-4)[Fuc(a1-6)]GlcNAc
# Method in brief: as §1
# [29] = biological target: Gal(b1-4)GlcNAc(b1-3)Gal(b1-4)GlcNAc(b1-2)Man(a1-3)[Gal(b1-4)GlcNAc(b1-3)Gal(b1-4)GlcNAc(b1-2)Man(a1-6)]Man(b1-4)GlcNAc(b1-4)GlcNAc
# Method in brief: as §1
# [30] = biological target: Gal(b1-4)GlcNAc(b1-3)Gal(b1-4)GlcNAc(b1-3)Gal(b1-4)GlcNAc
# Method in brief: as §1
binder,measurement,setting,value
B1,glycan array binding signal (z-score),[1],-1.06
same,glycan array binding signal (z-score),[2],-0.063
same,glycan array binding signal (z-score),[3],6.11
same,glycan array binding signal (z-score),[4],0.636
same,glycan array binding signal (z-score),[5],4.43
same,glycan array binding signal (z-score),[6],1.5
same,glycan array binding signal (z-score),[7],-0.3
same,glycan array binding signal (z-score),[8],-0.226
same,glycan array binding signal (z-score),[9],1.42
same,glycan array binding signal (z-score),[10],-0.083
same,glycan array binding signal (z-score),[11],-0.243
same,glycan array binding signal (z-score),[12],-0.03
same,glycan array binding signal (z-score),[13],-1.03
same,glycan array binding signal (z-score),[14],3.33
same,glycan array binding signal (z-score),[15],0.431
same,glycan array binding signal (z-score),[16],-0.197
same,glycan array binding signal (z-score),[17],0.361
same,glycan array binding signal (z-score),[18],-0.723
same,glycan array binding signal (z-score),[19],0.094
same,glycan array binding signal (z-score),[20],-0.443
same,glycan array binding signal (z-score),[21],0.94
same,glycan array binding signal (z-score),[22],3.08
same,glycan array binding signal (z-score),[23],3.63
same,glycan array binding signal (z-score),[24],3.07
same,glycan array binding signal (z-score),[25],0.8
same,glycan array binding signal (z-score),[26],0.859
same,glycan array binding signal (z-score),[27],0.767
same,glycan array binding signal (z-score),[28],-0.993
same,glycan array binding signal (z-score),[29],3.08
same,glycan array binding signal (z-score),[30],0.693
